Assay outcomes from PubChem.
An excerpt weighted towards active compounds, which were near 3.7% of everything screened.
FEN1 inh – inhibitors of human flap endonuclease 1. actives 0.35% (n = 390,000). Potency, µM (doses to about 114 µM), inactives show at the highest dose activity change, negative = inhibition, hits mostly inhibitors. Recombinant FEN1 flap cleavage, fluorescence, 15 min; also: potency is read from the fitted curve at half-maximal effect; % is scaled to controls: 0 for no effect and ±100 for the full control effect; nearly all actives have a fitted effect of over 65% in size
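Quantitative HTS format: each compound was titrated, incubated with 10 nM nuclease for 15 min at room temperature, then challenged with flap substrate at 50 nM final. Signal change over 15 min gave concentration–effect curves.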
WRN inhibitor – blocks human WRN helicase | Q14191 | WRN helicase unwinding, fluorescent forked duplex, kinetic | Potency, µM (series often up to 114 µM), inactives show top-dose activity change, negative = inhibition, most hits filed as inhibitors | actives 0.46% (n = 360,000); also: potency is read from the fitted curve at half-maximal effect; % is scaled to controls: 0 for no effect and ±100 for the full control effect; nearly all actives have a fitted effect of over 55% in size
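Fluorescence dequenching readout, ex 525 nm/em 598 nm, kinetic mode: forked duplex DNA (100 nM final) with adjacent fluorophore and quencher unwound by WRN (20 nM final) with 2 mM ATP. Compound preincubation 15 min, room temperature.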
VDR inh – inhibitors of human vitamin D receptor; actives 0.93% (n = 400,000); P11473; VDR-SRC2-3 peptide fluorescence polarization, 2 h; Potency, µM, inactives show max response, negative = inhibition, most hits filed as inhibitors; also: potency is read from the fitted curve at half-maximal effect; % is scaled to controls: 0 for no effect and ±100 for the full control effect
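Fluorescence polarization assay measuring small-molecule disruption of VDR binding to the coregulator peptide SRC2-3. Compounds were pin-transferred (23 nl) into the reagent mix and incubated 2 h at room temperature before reading.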
PLK1 PBD inh – PLK1 (human) polo-box domain binding inhibition | Plk1 PBD binding of FITC phosphopeptide, fluorescence polarization | actives 2.8% (n = 360,000) | AID 720504 | Potency, µM, inactives show max response, negative = inhibition, most hits filed as inhibitors | P53350; also: potency is read from the fitted curve at half-maximal effect; series mostly up to about 57 µM; % is scaled to controls: 0 for no effect and ±100 for the full control effect; nearly all actives have a fitted effect of over 65% in size
PI5P4Ka inh – inhibitors of human PI5P4K alpha. P48426. actives 1.2% (n = 330,000). max response, %. PI5P4Kalpha enzyme, ADP-Glo luminescence, 60 min; active compounds read low; active = max response of -50% or lower; inconclusive = between -30% and -50%; inactive = -30% or higher; also: value at the top dose of about 77 µM; % is scaled to controls: 0 for no effect and ±100 for the full control effect
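Quantitative HTS of the MLSMR library against PI5P4Kalpha with substrate. ATP added last at 5 microM final; room temperature, 60 minutes. Remaining ATP depleted, ADP converted and read as luminescence.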
TCR act – T cell receptor activation; primary human leukocytes, anti-CD3, IL-2 HTRF, 48 h; Potency, µM (top dose mostly 9.22 µM), for inactives: at the highest dose activation of IL-2 secretion, hits mostly activators; 330,000 tested, under 10 active; AID 504894; also: % of control where 0% means no effect
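IL-2 release read by HTRF sandwich (Eu cryptate donor, d2 acceptor, 665 nm emission) after 48 hr exposure of primary human leukocytes to compound together with anti-CD3 beads in the absence of co-stimulatory signals.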
* hit, by the source's call; ? = inconclusive; . = no result shown; ! = not confirmed by another sample; [ ] = dose if it differs, or a comment. Unless noted, calls follow the shape of the dose curve; as a rule, active = well fitted curve in the direction sought with a large enough effect; inconclusive = small, poorly fitted or top-dose-only effect, or another doubt; inactive = no such curve, though single readings can be large; an effect the other way counts as inactive or inconclusive.

SMILES | FEN1 inh | WRN inhibitor | VDR inh | PLK1 PBD inh | PI5P4Ka inh | TCR act
O=C(CN1C(=O)/C(=C/c2ccco2)SC1=S)NC1CCS(=O)(=O)C1 (centres undefined) | ? | -7%[11.6 µM] | -12% | 30µM* | -27 | -3%
O=Cc1cn(CCC(=O)O)nc1-c1cccc(Br)c1 | 6% | -4% | -18% | -8% | -3 | 3%
NS(=O)(=O)c1ccc(S(=O)(=O)N2CCN(c3nc(-c4ccccc4)nc4ccccc34)CC2)cc1 | -9% | . | -3% | . | . | .
CN(C)c1nc(N2CCN(c3ccc(F)cc3)CC2)c(C#N)c(=O)o1 | 7% | -4% | -14% | -23% | 15 | 0%
Cc1ccc(NS(=O)(=O)c2c(C(=O)N3CCCCCC3)c(C)n(C)c2C)cc1C | 5% | 3% | -11% | 21µM* | -5 | 7%
CCCn1c2ccccc2c2cnn(CC(=O)NCCc3ccc(OCC)cc3)c(=O)c21 | 0% | . | -3% | . | . | .
Cc1nn(C)c(NC(=O)c2ccc(Cl)cc2)c1Cl | 5% | 5% | 13% | 0% | 0 | 3%
CN(C)c1ccc(N=Nc2ccc(/C=C/c3ccnc4ccccc34)cc2)cc1 | 25µM* | . | . | . | . | .
COc1cccc(-n2nc(C(N)=O)c(O)cc2=O)c1 | 13% | 8% | 2% | -16% | 0 | 5%
CN(C)c1ccc(/C=C2\NC(=O)NC2=O)cc1 | -6% | . | . | . | . | .
CCC(C(=O)Nc1nc(C)cs1)c1ccccc1 (centres undefined) | 7% | 5% | ? | 27µM* | -16 | 1%
O=C(Cc1ccccc1)c1ccc2c(c1)OCCO2 | 16% | -4% | -11% | 2% | 6 | -7%
CC[n+]1c(/C=C/N(C)c2ccccc2)oc2ccc(Cl)cc21 | 3% | -10% | 1% | 1% | -10 | 0%[46.1 µM]
Cc1cccc(OCc2nnc(NC(=O)c3cccs3)s2)c1 | -3% | 6% | 9% | -5% | -2 | 0%
CCCCCCCCCC[n+]1ccc(/C=C/c2c[nH]c3ccccc23)cc1 | 89µM* | . | . | . | . | .
O=C(NNC(=S)NC1CCCCC1)c1cccc(S(=O)(=O)Nc2ccccc2Cl)c1 | -5% | -23% | -4% | 30µM* | -1 | -6%[46.1 µM]
O=c1cc(-c2nn[nH]n2)[nH]c(=O)[nH]1 | -6% | -2% | -9% | -3% | -70* | 1%
Cc1cccc(OCC(O)CN2C(C)(C)CC(O)CC2(C)C)c1 (centres undefined) | 5% | 11% | -8% | 9.5µM* | -3 | 2%
Cc1[nH]n(C(N)=S)c(=O)c1N=Nc1ccccc1C(F)(F)F | 14% | -1% | -8% | 24µM* | -6 | -10%
O=C(NCCCN1CCOCC1)c1cc(-c2ccco2)nc2ccccc12 | ? | 50µM* | -7% | ? | ? | -4%
Cc1ccc(-c2nnc(SC(C)C(=O)NCc3ccco3)n2C)cc1 (centres undefined) | -9% | . | . | . | . | .
Cc1ccc(C)c(N/C(N)=N/c2nc(C)cc(C)n2)c1 | 50µM* | 45% | -19% | -3% | 4 | 11%
CCOc1cc(/C=N/Nc2nc(-c3cccs3)c(NC(C)=O)s2)ccc1O | 2% | -10% | 35µM* | 27µM* | ? | 0%
CCc1nc2ccc(C(=O)NCCc3ccc(OC)c(OC)c3)cc2nc1CC | 14% | -6% | -6% | ? | -2 | 11%
COc1ccc(-c2cn3c(n2)sc2cc(C(=O)NCC(C)c4ccccc4)ccc23)cc1 (centres undefined) | 14% | . | 2% | . | . | .
